This is part of a sample that, as a whole, favours compounds with a hit. Of some 83,000 tested, about 20% had one in any assay.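 96-well plates, one dose, 48 hours. Percent growth reported; active if below 10.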 Active and inactive are the calls of the source.

This is an account of results in PubChem BioAssay (NCI).

This test deals with HCT-116 colon. In words: NCI-60 one-dose screen, 48 h (100 = growth as untreated, 0 = no growth, -100 = all killed). To be noted: 10 µM unless noted.
Regarding `Cc1ccc(C(=O)CC(=O)C(F)(F)C(F)(F)C(F)(F)F)s1`, the growth is 110% (inactive).
Under `COc1cc2c(cc1OC)-c1cc(OC)c(OC)cc1C(CN(C)C)C2` (stereo not drawn) stands 70.7% [100 µM] (inactive); under `CCOC(=O)C1OC2(CCCC2)OC1C(=O)OCC` (stereo not drawn), 98% (inactive).
The figure for `CCCCCCCCCCCCCCCCCC(=O)[O][Sn]([CH2]CCC)([CH2]CCC)[CH2]CCC` is -96.2% (active); for `FC(F)(F)c1nn[nH]n1` it is 108% (inactive); for `COc1cc(OC)c(Cl)cc1N` it is 106% (inactive).
The figure for `O=C1N(Cc2ccccc2Cl)c2ccccc2C12NN=C(c1ccccc1)S2` (stereo not drawn) is 43% (inactive); for `N/C(=N\OC(=O)c1ccccc1)C(Cc1ccccc1)C(=O)NOC(=O)c1ccccc1` (stereo not drawn) it is 2.08% (active).
For the compound `Nc1ccc(C2=NNC(=O)Cc3cc4c(cc32)OCCO4)cc1Cl`, the growth was 20.1% (inactive).
The figure for `COc1ccc2nc3ccccc3c(NCc3ccc(Cl)cc3)c2c1` is 6.81% (active); for `COC1(OC)C2(Cl)CCC1(Cl)C(Cl)=C2Cl` it is 105% (inactive); for `O=C(NCCN1CCCCC1)n1cc(-c2ccncc2)c(-c2ccc(Cl)c(O)c2)n1` it is 44.6% (inactive).
For `CC(=O)N1N=C(C2C(=O)N(C)C(=O)N(C)C2=O)CC1c1ccccc1C(=O)O` (stereo not drawn), the growth was 91.3% (inactive).
The figure for `c1cc(C2CCCCC2)ccc1-c1cnc2nonc2n1` is 4.27% (active); for `COc1ccc(-c2nc3c(c(-c4ccc(Cl)cc4)nn3-c3ccccc3)c(-c3ccc(O)cc3)c2C#N)cc1` it is 12% (inactive); for `c1ccc(-c2nnn(-c3ccccc3)n2)cc1` it is 97.3% (inactive).
The figure for `CC(C)c1nc2ccccc2n1CC(=O)N/N=C/c1cccc(O)c1` is 87% (inactive).
For the compound `N#Cc1ccc(-c2ccc(-c3cccs3)o2)cc1F`, the growth was 64.5% (inactive).
Under `CCN1C(=O)N(CC)C2C1NN=c1s/c(=C\c3ccco3)c(=O)n12` (stereo not drawn) stands 23.5% (inactive); under `O=C(O)C(CCc1ccccc1)NCc1ccccc1` (stereo not drawn), 90.7% (inactive); under `CN1C2CCC1/C(=C\c1ccc(Cl)cc1)C(=O)/C2=C/c1ccc(Cl)cc1`, 17.4% (inactive).
Under `Cc1cccc(/C=N/n2c(-c3ccc(Cl)cc3)nc3c(Br)cc(Br)cc3c2=O)c1` stands 22.2% (inactive); under `ClC1(Cl)C2CCCCCCC21` (stereo not drawn), 110% (inactive).
